In general, AC50 refers to the midpoint of the concentration-response curve, whichever way the signal moves.

Drawing on PubChem BioAssay (EPA / NIEHS), this text covers outcome and AC50 for 35 compounds.

SMILES strings stand for the structures. Inconclusive results are not listed. The source made the active and inactive calls. Rule for the calls: active = hit-call score of the fitted dose curve at least 0.9, where 1 is the maximum; inconclusive = response in the unintended direction; inactive = score below 0.9.

Broad substrate specificity ATP-binding cassette transporter ABCG2 (Homo sapiens), sequence (Q9UNQ0 whole entry, looked up): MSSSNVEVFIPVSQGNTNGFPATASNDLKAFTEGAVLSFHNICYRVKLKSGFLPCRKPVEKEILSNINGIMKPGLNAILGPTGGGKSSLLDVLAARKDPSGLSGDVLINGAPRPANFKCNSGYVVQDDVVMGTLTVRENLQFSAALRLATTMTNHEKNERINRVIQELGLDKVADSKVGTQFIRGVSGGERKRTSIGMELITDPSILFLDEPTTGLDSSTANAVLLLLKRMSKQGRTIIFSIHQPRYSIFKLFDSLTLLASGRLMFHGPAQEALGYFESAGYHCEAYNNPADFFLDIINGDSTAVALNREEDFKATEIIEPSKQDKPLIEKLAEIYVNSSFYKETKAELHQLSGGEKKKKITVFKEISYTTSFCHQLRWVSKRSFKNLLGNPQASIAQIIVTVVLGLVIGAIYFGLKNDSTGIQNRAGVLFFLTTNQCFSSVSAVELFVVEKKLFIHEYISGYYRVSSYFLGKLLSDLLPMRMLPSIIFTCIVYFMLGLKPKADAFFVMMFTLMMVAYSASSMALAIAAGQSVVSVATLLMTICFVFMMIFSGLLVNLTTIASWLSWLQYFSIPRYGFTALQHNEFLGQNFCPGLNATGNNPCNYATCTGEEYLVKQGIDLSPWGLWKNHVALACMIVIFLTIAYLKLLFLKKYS

Read-out in the first test: Broad substrate specificity ATP-binding cassette transporter ABCG2 (Homo sapiens) (UniProt Q9UNQ0)
As to the kind of experiment: CLD_ABCG2_6hr: CellzDirect (CLD) Gene Expression Assay for ABC Transporter (ABCG2) at 6 hours (AID 2283660). The essentials: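 Primary human hepatocytes dosed daily with chemicals at multiple concentrations (0.2% DMSO vehicle), harvested 6 h after dosing. ABCG2 mRNA induction read by quantitative nuclease protection assay (qNPA) chemiluminescence; gain of signal fitted against DMSO baseline.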
Take `CCOc1cc(C(C)(C)C)ccc1C1COC(c2c(F)cccc2F)=N1` (stereo not given): the compound was classed as inactive.

Consider `Nc1c(Cl)c(Cl)nc(C(=O)O)c1Cl`, for which the result was inactive.

In the case of `COP(=S)(OC)SCn1nnc2ccccc2c1=O`, the call was inactive.

Regarding `CCCCC(O)(Cn1cncn1)c1ccc(Cl)cc1Cl` (stereo not given), the call was inactive.

With `CCCCOCN(C(=O)CCl)c1c(CC)cccc1CC`, the call was inactive.

For the compound `CO/N=C(/C1=NOCCO1)c1ccccc1Oc1ncnc(Oc2ccccc2Cl)c1F`, the outcome was inactive.

For the compound `Nc1c(Cl)c(F)nc(OCC(=O)O)c1Cl`, the result was inactive.

Regarding `Clc1nc(Cl)nc(Nc2ccccc2Cl)n1`, the call was inactive.

For `CCOc1nc(C(Cl)(Cl)Cl)ns1`, the outcome was inactive.

As to `CC1(C)CCC(=Cc2ccc(Cl)cc2)C1(O)Cn1cncn1` (stereo not given), the compound was classed as inactive.

Consider `CN=C=S`, for which the compound was called inactive.

As to `CC(C)C1(C)N=C(c2ncccc2C(=O)O)NC1=O` (stereo not given), the outcome was inactive.

Consider `CC(C)N1C(=O)N(c2ccccc2)CSC1=NC(C)(C)C`, for which the call was inactive.

As for `Cc1cnc(C2=NC(C)(C(C)C)C(=O)N2)c(C(=O)O)c1` (stereo not given), the result was inactive.

On to `C=CCOC(=O)C(C)(C)OC(=O)c1cc(-n2c(=O)cc(C(F)(F)F)n(C)c2=O)ccc1Cl`, for which the compound was called inactive.

For `CC(C)Nc1nc(Cl)nc(NC(C)C)n1`, the compound was called inactive.

Consider `O=c1n(Cl)c(=O)n(Cl)c(=O)n1Cl`, for which the outcome was inactive.

For the compound `Cc1ccc(N=CN(C)C=Nc2ccc(C)cc2C)c(C)c1`, the call was inactive.

In the case of `OC(c1ccc(Cl)cc1)(c1ccc(Cl)cc1)C(Cl)(Cl)Cl`, the call was inactive.

As for `COC(=O)NS(=O)(=O)c1ccc(N)cc1`, the outcome was inactive.

Read-out in another test: xenobiotic metabolism (CYP1A1), CYP1A1 (gene 1543)
Nature of the test: CLD_CYP1A1_6hr: CellzDirect (CLD) Gene Expression Assay for xenobiotic metabolism (CYP1A1) at 6 hours (AID 2283661).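 For AC50: potency for transcript induction above DMSO vehicle baseline.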 Put shortly: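 Primary human hepatocytes from two donors, compound versus 0.2% DMSO vehicle. CYP1A1 mRNA measured 6 h after dosing by quantitative nuclease protection assay with chemiluminescent read-out; induction fitted relative to DMSO, cytotoxicity flagged by microscopy.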
Take `CCOc1cc(C(C)(C)C)ccc1C1COC(c2c(F)cccc2F)=N1` (stereo not given): the call was inactive.

As for `Nc1c(Cl)c(Cl)nc(C(=O)O)c1Cl`, the AC50 was 20 µM (active).

Consider `O=C(Nc1ccccc1-c1ccc(Cl)cc1)c1cccnc1Cl`, for which the AC50 was 2.46 µM (active).

As for `COP(=S)(OC)SCn1nnc2ccccc2c1=O`, the AC50 was 6.49 µM (active).

Consider `CCNP(=S)(OC)O/C(C)=C/C(=O)OC(C)C` (stereo not given), for which the AC50 was 3.37 µM (active).

On to `CCCCC(O)(Cn1cncn1)c1ccc(Cl)cc1Cl` (stereo not given), for which the AC50 is 0.532 µM (active).

As for `CCCCOCN(C(=O)CCl)c1c(CC)cccc1CC`, the AC50 was 5.21 µM (active).

Regarding `COC(=O)NC(=S)Nc1ccccc1NC(=S)NC(=O)OC`, the AC50 is 5.11 µM (active).

With `CNC(=O)Oc1cccc2ccccc12`, the half-maximal activity concentration (AC50) was 4.68 µM (active).

Regarding `COCC(=O)N(c1c(C)cccc1C)C(C)C(=O)OC` (stereo not given), the AC50 was 20 µM (active).

Turning to `Nc1c(Cl)c(F)nc(OCC(=O)O)c1Cl`, the outcome was inactive.

Turning to `CSC(=O)c1c(C(F)F)nc(C(F)(F)F)c(C(=O)SC)c1CC(C)C`, the concentration at half-maximal activity (AC50) was 5.31 µM (active).

Consider `Clc1nc(Cl)nc(Nc2ccccc2Cl)n1`, for which the outcome was inactive.

Turning to `CCOc1nc(C(Cl)(Cl)Cl)ns1`, the AC50 was 8.85 µM (active).

For `CC1(C)CCC(=Cc2ccc(Cl)cc2)C1(O)Cn1cncn1` (stereo not given), the AC50 is 0.00693 µM (active).

As to `CN=C=S`, the compound was called inactive.

For the compound `CC(C)C1(C)N=C(c2ncccc2C(=O)O)NC1=O` (stereo not given), the AC50 is 1.9 µM (active).

In the case of `CC(C)N1C(=O)N(c2ccccc2)CSC1=NC(C)(C)C`, the call was inactive.

Regarding `Cc1cnc(C2=NC(C)(C(C)C)C(=O)N2)c(C(=O)O)c1` (stereo not given), the compound was called inactive.

Take `C=CCOC(=O)C(C)(C)OC(=O)c1cc(-n2c(=O)cc(C(F)(F)F)n(C)c2=O)ccc1Cl`: the result was inactive.

`CCN(CC)c1nc(C)cc(OP(=S)(OC)OC)n1`: the concentration at half-maximal activity (AC50) is 4.71 µM (active).

As for `CC(C)Nc1nc(Cl)nc(NC(C)C)n1`, the AC50 was 4.73 µM (active).

On to `CCOC(=O)C(C)OC(=O)c1cc(Oc2ccc(C(F)(F)F)cc2Cl)ccc1[N+](=O)[O-]` (stereo not given), for which the AC50 was 4.58 µM (active).

For the compound `COC(=O)N(C(=O)N1CO[C@@]2(C(=O)OC)Cc3cc(Cl)ccc3C2=N1)c1ccc(OC(F)(F)F)cc1`, the AC50 was 2.46 µM (active).

In the case of `O=c1n(Cl)c(=O)n(Cl)c(=O)n1Cl`, the concentration at half-maximal activity (AC50) is 11.3 µM (active).

In the case of `Clc1cccc(C(Cl)(Cl)Cl)n1`, the AC50 was 20 µM (active).

As to `OC(c1ccc(Cl)cc1)(c1ccc(Cl)cc1)C(Cl)(Cl)Cl`, the call was inactive.

In the case of `CC(C)=CC1C(C(=O)OCc2coc(Cc3ccccc3)c2)C1(C)C` (stereo not given), the compound was called inactive.

For the compound `C=C(C)CN(CC)c1c([N+](=O)[O-])cc(C(F)(F)F)cc1[N+](=O)[O-]`, the call was inactive.

As to `O=C(O)c1c(Cl)ccc2cc(Cl)cnc12`, the outcome was inactive.

Consider `CC(C)N1C(=O)c2ccccc2NS1(=O)=O`, for which the compound was called inactive.

For the compound `CCNC(=O)NC(=O)C(C#N)=NOC`, the compound was called inactive.

In the case of `COC(=O)NS(=O)(=O)c1ccc(N)cc1`, the result was inactive.

A further test concerns Thyroperoxidase (TPO), gene 54314. As to the kind of experiment: CCTE_Simmons_AUR_rTPO: CCTE's Amplex UltraRed Assay for Thyroperoxidase (TPO) Inhibition, Simmons Lab (AID 2283662).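 For AC50: potency for loss of signal meaning inhibition of peroxidase activity.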 Put shortly:
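Endpoint is decreased Amplex UltraRed fluorescence after a 30-min, 37C reaction of rat thyroid microsomes with 300 uM H2O2. Eight test concentrations (5 nM–87.5 uM final) in 0.5% DMSO, three biological replicates each.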
As to `COP(=S)(OC)SCn1nnc2ccccc2c1=O`, the AC50 was 6.68 µM (active).

Consider `CCNP(=S)(OC)O/C(C)=C/C(=O)OC(C)C` (stereo not given), for which the call was inactive.

As for `COC(=O)NC(=S)Nc1ccccc1NC(=S)NC(=O)OC`, the AC50 is 22.2 µM (active).

With `Clc1nc(Cl)nc(Nc2ccccc2Cl)n1`, the AC50 is 6.29 µM (active).

In the case of `CCOc1nc(C(Cl)(Cl)Cl)ns1`, the call was inactive.

In the case of `Cc1cnc(C2=NC(C)(C(C)C)C(=O)N2)c(C(=O)O)c1` (stereo not given), the compound was called inactive.

On to `CCN(CC)c1nc(C)cc(OP(=S)(OC)OC)n1`, for which the AC50 was 19.1 µM (active).

Take `O=c1n(Cl)c(=O)n(Cl)c(=O)n1Cl`: the AC50 is 22.5 µM (active).

Turning to `OC(c1ccc(Cl)cc1)(c1ccc(Cl)cc1)C(Cl)(Cl)Cl`, the AC50 was 43.8 µM (active).

Take `CC(C)=CC1C(C(=O)OCc2coc(Cc3ccccc3)c2)C1(C)C` (stereo not given): the AC50 is 26.8 µM (active).

On to `CCNC(=O)NC(=O)C(C#N)=NOC`, for which the AC50 is 41.2 µM (active).

Turning to `COC(=O)NS(=O)(=O)c1ccc(N)cc1`, the AC50 is 20.2 µM (active).
